The campaign covered roughly 16,000 compounds. About 2,600 (16%) were called active. Roughly 20% stayed inconclusive and do not appear here. Calls follow the shape of the dose curve; as a rule, active = well fitted curve in the direction sought with a large enough effect; inconclusive = small, poorly fitted or top-dose-only effect, or effect the other way; inactive = no such curve, though single readings can be large or run the other way. Not all results are given here. Some structures have more than one record in an assay (separate samples or runs), and their calls can disagree.

In general, AC50 refers to the midpoint of the concentration-response curve, whichever way the signal moves.
% is scaled to controls: 0 for no effect and ±100 for the full control effect.

The target of this assay is Cytochrome P450 2D6 (Homo sapiens) (UniProt P10635). As to the kind of experiment: Cytochrome panel assay with activity outcomes. Particulars: recombinant CYP, pro-luciferin dealkylation, luminescence, p450-cyp2d6; series mostly up to 57.1 µM.
Cytochrome P450 2D6 (Homo sapiens), sequence (P10635 whole entry, looked up): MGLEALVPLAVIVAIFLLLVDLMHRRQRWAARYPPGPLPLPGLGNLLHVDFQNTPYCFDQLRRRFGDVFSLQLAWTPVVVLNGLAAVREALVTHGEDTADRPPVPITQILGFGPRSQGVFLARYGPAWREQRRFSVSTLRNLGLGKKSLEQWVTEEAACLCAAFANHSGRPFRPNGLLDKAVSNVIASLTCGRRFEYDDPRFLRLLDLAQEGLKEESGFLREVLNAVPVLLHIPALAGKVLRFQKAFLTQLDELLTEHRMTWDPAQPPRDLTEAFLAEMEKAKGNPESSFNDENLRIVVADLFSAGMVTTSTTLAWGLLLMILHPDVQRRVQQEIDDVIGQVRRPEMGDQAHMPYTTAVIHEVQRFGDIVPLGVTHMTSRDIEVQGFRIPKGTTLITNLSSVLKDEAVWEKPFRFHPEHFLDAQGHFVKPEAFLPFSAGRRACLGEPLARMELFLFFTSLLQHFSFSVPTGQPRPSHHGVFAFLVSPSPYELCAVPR
As to `O=C(O)CN(CCOCCOCCN(CC(=O)O)CC(=O)O)CC(=O)O`, the AC50 result was “inactive”.

For `O=[N+]([O-])c1ccc(N2CCCCC2)c(Cl)c1N1CCCCC1`, the AC50 result is “inactive”. On the same count and under the same terms, for `CC(=O)c1c(C(C)=O)c(C)n(NC(=O)c2ccncc2)c1C` the value was “inactive”; for `O=C(Nc1cccc(-c2nc3ncccc3o2)c1)c1sc2cc(Cl)ccc2c1Cl`, “inactive”; for `COc1ccc(CC(=O)O/N=C(\N)Cc2ccc(OC)cc2)cc1`, “inactive”. Same read-out and setting: the same measure for `COC(=O)Cn1nc(-c2ccccc2)n(-c2ccccc2)c1=S`: “inactive”; for `CCN(CC)Cc1c(O)ccc2c(=O)c(Oc3ccccc3OC)coc12`: “inactive”; for `COc1cccc(N2CCN(C(=O)Nc3ccc4c(c3)NC(=O)CO4)CC2)c1`: “inactive”.

In the case of `O=C(O)c1ccc(C(=O)c2ccccc2C(=O)O)cc1C(=O)O`, the activity, negative = inhibition is 8.1% [at 11.4 µM] (inactive). Turning to `CCOC(=O)c1ccccc1NC(=O)/C(C)=C/C(=O)O`, the AC50 entry was “inactive”. For the compound `O=C(Nc1ccc2c(c1)Cc1ccccc1-2)[C@@H]1[C@H](C(=O)O)[C@]2(Cl)C(Cl)=C(Cl)[C@@]1(Cl)C2(Cl)Cl`, the activity, negative = inhibition is -10.2% [at 11.4 µM] (inactive). Take `CN(C)C(=O)c1ccc(-c2nc(Nc3ccncc3)c3ccccc3n2)cc1`: the AC50 result is “inactive”.

With `Cn1cc(-c2nc3cncnc3n(CCN)c2=O)c2ccccc21`, the AC50 result is “inactive”. Same read-out and setting: the same measure for `COc1cc(C(=O)N2CCC(NC(=O)C(Cc3ccc(C(C)C)cc3)NC(C)=O)CC2)cc(OC)c1OC` (stereo not given): “inactive”; for `COc1ccc2cc(C(=O)Nc3ccc(F)cc3)sc(=O)c2c1OC`: “inactive”. For the compound `CCOC(=O)c1c(C)[nH]c(C(=O)OCC(=O)NC2CCS(=O)(=O)C2)c1C` (stereo not given), the AC50 result is “inactive”. On the same count and under the same terms, the same measure for `CC(C)(C)CNC(CO)C12CC3CC(CC(C3)C1)C2` (stereo not given): 10 µM (active). Same read-out and setting: for `C[C@@H](C(=O)NCc1ccc(S(C)(=O)=O)cc1)[C@H]1C[C@]1(C)[C@H](NC(=O)OCc1ccccc1)c1ccccc1` the value was 0.398 µM (active). For `COc1ccc(-c2nnn(CC(=O)N(CC(=O)NCCC(C)C)Cc3cccs3)n2)cc1OC`, the AC50 is 11.2 µM (active). In the case of `Cc1nc2ccccn2c1/C(O)=C1\C(=O)C(=O)N(CCCn2ccnc2)C1c1ccncc1` (stereo not given), the AC50 result is “inactive”.

For `CCC(CC)C(=O)Nc1c2c(nn1-c1ccc(OC)cc1)CS(=O)(=O)C2`, the AC50 entry is “inactive”. For the compound `COc1ccc2c(C=Nc3c(C)n(C)n(-c4ccccc4)c3=O)c(O)n(Cc3ccco3)c(=O)c2c1`, the AC50 entry is “inactive”. Consider `O=C(O)CC[C@@H](C(=O)O)N1C(=O)c2ccccc2C1=O`, for which the AC50 result was “inactive”.

As for `O=C(O)/C(=C\c1ccc(O)cc1)c1cccc2ccccc12`, the activity, negative = inhibition was -6.42% [at 11.4 µM] (inactive). Same read-out and setting: the same measure for `CN(CC(=O)O)Cc1c(O)c(Cl)cc(Cl)c1Cl`: 8.14% [at 11.4 µM] (inactive). On to `CCCCCNCc1cccc(Br)c1`, for which the AC50 was 2 µM (active). As for `CCOC(=O)CSc1nnc(Cc2cc(=O)[nH]c(=O)[nH]2)n1-c1cccc(OC)c1`, the AC50 result is “inactive”. Take `Cc1ccccc1C(C(=O)NCc1ccccc1)N(Cc1ccco1)C(=O)c1ccccn1` (stereo not given): the AC50 result is “inactive”.

`CCCC1(C(=O)OC)C=C2C(=C(C)C(=O)C2C)CN1` (stereo not given): the AC50 entry was “inactive”. On the same count and under the same terms, for `N#CCCn1nnc2ccccc21` the value was “inactive”. Still for that read-out and setting: the same measure for `Cc1nnc(SCc2nc(N)nc(Nc3ccccc3)n2)s1`: “inactive”. With `CCN(CC)C(=O)N1CCN(C)CC1`, the AC50 entry is “inactive”. Consider `O=C(CCN1CCN(c2ccccc2F)CC1)Nc1ccccc1F`, for which the AC50 is 11.2 µM (active).

With `CCOC(=O)N1CCN(Cc2nc3c(c(=O)[nH]c(=O)n3C)n2Cc2ccccc2C)CC1`, the AC50 was 12.6 µM (active).

Turning to `O=C1c2ccccc2N[C@H](c2cc(Cl)cc(Cl)c2O)N1CCc1ccccn1`, the activity, negative = inhibition was 15% [at 11.4 µM] (inactive).

Take `OC(CN1CCCCC1)CN1CCCCC1`: the AC50 result was “inactive”.

In the case of `CCCCCCCCCCCCCCCC[N+](C)(C)CCN(Cc1ccc(OC)cc1)c1ncccn1`, the half-maximal activity concentration (AC50) is 12.6 µM (active). Turning to `CCOC(=O)c1cc(-c2ccccc2)sc1NC(=S)Nc1cc(C)ccn1`, the AC50 entry is “inactive”. Still for that read-out and setting: for `O=C(COc1ccccc1Cl)NC(=S)Nc1cccc(NC(=O)c2ccccc2Cl)c1` the value was “inactive”; for `CN(Cc1ccco1)c1ccnc(-c2cccnc2)n1`, 7.94 µM (active). Still for that read-out and setting: the same measure for `CS(=O)(=O)N1CCC2(CCN(C(=O)Nc3cccc(C#N)c3)CC2)CC1`: “inactive”. For `CC[C@H]1C(=O)OC[C@H]1Cc1cncn1C`, the AC50 result was “inactive”. On the same count and under the same terms, the same measure for `O=C1c2cccc3cccc(c23)C(=O)N1CC1CCN(CC(O)COc2ccc3ccccc3c2)CC1` (stereo not given): 0.708 µM (active); for `COCCn1c(=O)c(CCc2ccccc2)nc2cnc(Oc3cccc(Cl)c3)nc21`: “inactive”; for `Cc1cccc(CNc2ncncc2-c2ccccc2C)c1`: 3.98 µM (active). With `COc1ccc(OC(=O)c2ccncc2)cc1`, the AC50 entry is “inactive”. Same read-out and setting: for `CCOc1ccc(Cl)cc1CNCCNCCO` the value was 11.2 µM (active); for `COc1ccc(C2/C(=C(/O)c3ccccc3)C(=O)C(=O)N2c2ccccn2)c(OC)c1` (stereo not given), “inactive”; for `CC(C)NC[C@@H](O)COc1ccc(COCCOC(C)C)cc1`, “inactive”. Take `C[N+](C)([O-])CCC=C1c2ccccc2CCc2ccccc21`: the activity, negative = inhibition was -5.43% [at 11.4 µM] (inactive). Regarding `CC(C)(C)CC(C)(C)c1cc(O)c(O)c(CN2CCCCC2)c1`, the activity, negative = inhibition is -16.1% [at 11.4 µM] (inactive).

As to `CC(C)C(=O)C(C)(C)CCc1ccccn1`, the activity, negative = inhibition was 8.85% [at 11.4 µM] (inactive). Regarding `C[N+](C)(CCCCCC[N+](C)(C)CCCN1C(=O)c2cccc3cccc(c23)C1=O)CCCN1C(=O)c2cccc3cccc(c23)C1=O`, the AC50 entry is “inactive”. Same read-out and setting: the same measure for `CON1C(=O)C(=O)N(OC)C(C)(C)C1C` (stereo not given): “inactive”; for `CC(C)Cn1c(N)c(C(=O)CSc2ccc3c(c2)OCCO3)c(=O)n(C)c1=O`: “inactive”. As for `Cc1ccc(-c2nc3ccccc3s2)cc1NC(=O)c1cc(-n2cnnc2)ccc1Cl`, the AC50 entry is “inactive”.

Regarding `COCCN(C(=O)Nc1ccc(OC)cc1OC)C1CCN(C(C)=O)CC1`, the AC50 result was “inactive”. Take `CC(C)CC(C(=O)NCC1CCCO1)N(C(=O)Cn1nnc(-c2ccc(F)cc2)n1)c1ccccc1F` (stereo not given): the AC50 is 20 µM (active). Consider `CN(C)CCCc1c2ccccc2nc2ccc(Cl)cc12`, for which the AC50 was 1.58 µM (active).

As to `O=C(c1cccc(F)c1)N1CCC2(CCN(Cc3nccs3)CC2)CC1`, the AC50 result is “inactive”. Turning to `Cc1ccc(NS(=O)(=O)c2cc(C(=O)N3CCc4ccccc4C3)ccc2Cl)cc1`, the AC50 result is “inactive”.

`O=c1cc(-c2ccccc2)[nH]n1-c1ccc([N+](=O)[O-])cc1`: the AC50 entry is “inactive”. As for `C[C@@H](C(=O)Nc1ccc2ccccc2c1)[C@@H]1C[C@@]1(C)[C@@H](NC(=O)Oc1ccc(F)cc1)c1ccccc1`, the AC50 entry was “inactive”. Regarding `CCCC/C=C/C(NC(=O)c1ccccc1)c1ccccc1` (stereo not given), the AC50 entry was “inactive”.

For `CCOc1[nH]n(-c2ccccc2)c(=O)c1C=Nc1ccc(Cl)cc1`, the AC50 result is “inactive”. Still for that read-out and setting: for `C=CC[n+]1c(-c2ccc(C)cc2)csc1NNC(=O)Nc1ccccc1` the value was 3.16 µM (active). Still for that read-out and setting: for `O=C(Nc1nnc(CCS(=O)(=O)c2ccc(Br)cc2)s1)c1ccc([N+](=O)[O-])cc1` the value was “inactive”; for `COCC(=O)Nc1c(I)c(C(=O)NC[C@@H](O)CO)c(I)c(C(=O)N(C)C[C@@H](O)CO)c1I`, “inactive”. With `CN1CCCC[C@@H]1CCN1c2ccccc2Sc2ccc(S(C)=O)cc21` (stereo not given in full), the AC50 was 0.1 µM (active) and the activity, negative = inhibition is 0.0782% [at 11.4 µM] (inactive).

Take `Cc1sc(NC(=O)C(C)C)c(C(=O)Nc2ccccc2)c1C`: the AC50 entry was “inactive”.

`Oc1cc(O)c2c(c1)O[C@H](c1ccc(O)c(O)c1)[C@H](O)C2`: the AC50 result was “inactive”.

Turning to `COc1ccccc1CNC(=O)CCCn1c(=O)c2ccccc2n(CC(=O)NC2CCCC2)c1=O`, the AC50 result is “inactive”. Same read-out and setting: the same measure for `CC(=O)NCCNc1ncncc1-c1ccccc1C(F)(F)F`: “inactive”.

On to `Cc1nc(SCC(=O)NCCc2ccc(Cl)cc2)nc(C)c1C`, for which the AC50 was 3.55 µM (active).

As to `N#Cc1c(-c2ccccc2)cc(C2CC2)nc1SCC(=O)c1cccs1`, the AC50 entry is “inactive”.

`CC12CCC(C(=O)O)(C/C1=N\O)C2(C)C` (stereo not given): the AC50 result was “inactive”. Same read-out and setting: the same measure for `COc1cccc(/C=N/NC(=O)c2nc(-c3ccccc3)cc(-c3ccccc3)n2)c1`: “inactive”; for `CCC(C)NC(=O)C1CCN(C(=O)c2ccccc2)CC1` (stereo not given): “inactive”. Still for that read-out and setting: the same measure for `CC1(C)CC(=O)C(CCCN2C(=O)c3ccccc3C2=O)C(=O)C1`: “inactive”; for `CC(C)(C)NC(=O)C(=O)NNC(=O)c1ccccc1`: “inactive”; for `Cn1cccc1C(=O)N1CCC[C@@]2(CCN(Cc3ccccc3)C2)C1`: 2 µM (active). On to `Cc1cccc(C)c1NC(=O)[C@H](C)N`, for which the AC50 result was “inactive”. Consider `Cc1cc(C)cc(C(=N)c2ccccc2Cc2cccc3ccccc23)c1`, for which the activity, negative = inhibition was 5.99% [at 11.4 µM] (inactive). Turning to `CCn1c2ccccc2c2cc(N=C3SC(CC(=O)Nc4ccccc4OC)C(=O)N3C)ccc21` (stereo not given), the AC50 result is “inactive”. As for `Cc1ccc(S(=O)(=O)N[C@@H]2COC(=O)C/C=C\[C@H](C)COC(=O)N[C@@H](C)C(=O)C/C=C\[C@H]2C)cc1`, the activity, negative = inhibition was 2.75% [at 11.4 µM] (inactive).

With `Cc1ccc(-n2c(-c3ccc(Br)cc3)c[n+]3c2CCc2ccc4cccnc4c2-3)cc1`, the AC50 is 1.41 µM (active). For `N[C@@H]1CONC1=O`, the AC50 result is “inactive”.

As for `O=C(Oc1ccccc1)N1CCC2(CCCN(c3ccc(-c4ccccc4)cc3)C2)CC1`, the AC50 entry is “inactive”. The same measure, in the same setting: for `O=C(CCC(=O)OCc1ccc(C(=O)Oc2ccccc2)cc1)Nc1cccc2ccccc12` the value was “inactive”; for `Cc1ccc(S(=O)(=O)c2c(C)nn(C(C)(C)C)c2OC(=O)c2cccs2)cc1`, “inactive”; for `CCOCC(=O)Nc1cc(-c2cn3cccnc3n2)ccc1C`, “inactive”. Take `S=c1[nH]nc(C2CCCCC2)n1/N=C/c1cccs1`: the AC50 was 2.24 µM (active).

As for `CN(Cc1ccccc1)c1nc(-c2ccc([N+](=O)[O-])cc2)nc2ccccc12`, the AC50 result is “inactive”. `Oc1c(Cl)cc(C(c2cc(Cl)c(O)c(Cl)c2)C(c2cc(Cl)c(O)c(Cl)c2)c2cc(Cl)c(O)c(Cl)c2)cc1Cl`: the activity, negative = inhibition is -3.64% [at 11.4 µM] (inactive). Consider `Cc1cc(C)cc(NC(=O)CCc2nc3ccccc3[nH]2)c1`, for which the AC50 result was “inactive”. `Fc1cccc(NC(=S)NCCCN2CCOCC2)c1`: the AC50 was 7.94 µM (active). Consider `O=C(NCCc1ccccc1)C(=O)NCC1(c2ccccc2)CCCC1`, for which the AC50 result was “inactive”. Turning to `CN(C)c1ccc(-c2nc(NCc3cccnc3)c3ccccc3n2)cc1`, the AC50 was 7.94 µM (active). The same measure, in the same setting: for `Cc1nn2c(C)nc3sc4c(c3c2nc1=O)CC(C)(C)OC4` the value was “inactive”.

Consider `CCN(CC)c1ccc2cc(C(C)=O)c(=O)oc2c1`, for which the AC50 result was “inactive”. For `CCOC(=O)c1cc(CC)sc1NC(=O)C(c1ccccc1)c1ccccc1`, the AC50 result was “inactive”.

On to `CC1(C)O[C@@H]2O[C@H]([C@H](O)CO/N=C3/[C@H]4O[C@@H]4[C@@H](O)[C@H]4[C@H]3CCn3c(=O)n(-c5ccccc5)c(=O)n34)[C@@H](O)[C@@H]2O1`, for which the activity, negative = inhibition is 7.2% [at 11.4 µM] (inactive). For `O=C(CNC1CCCCCC1)Nc1ccccc1N1CCCCC1`, the AC50 is 1.41 µM (active). The same measure, in the same setting: the same measure for `O=C1CC(c2ccccc2)Cc2nc(N3CCc4ccccc4C3)ncc21` (stereo not given): “inactive”.

These data come from PubChem BioAssay AID1851 (National Center for Advancing Translational Sciences (NCATS), 2009).
